Assay outcomes deposited in PubChem by National Center for Advancing Translational Sciences (NCATS).
JMJD2A Tudor inh: JMJD2A Tudor domain (human) inhibition; AlphaScreen JMJD2A-Tudor / H3K4me3 peptide binding; O75164; AID 504339; 4.4% of 390,000 active; Potency, µM (top dose mostly 114 µM), without a hit: top-dose activity change, negative = inhibition, usual class: inhibitors; note: % is set by controls: 0 for no effect and ±100 for the full control effect; nearly all actives have a fitted effect of over 50% in size
HP1b binding inh: blocks HP1-beta chromodomain binding to methylated histone tails; AlphaScreen HP1-beta / biotin-H3K9me3 peptide binding; P83916; 0.56% of 390,000 active; Potency, µM (doses to about 114 µM), inactives show at the top dose activity change, negative = inhibition, most hits filed as inhibitors; AID 540317; note: nearly all actives have a fitted effect of over 70% in size
Target sequence (P83916 whole entry, looked up): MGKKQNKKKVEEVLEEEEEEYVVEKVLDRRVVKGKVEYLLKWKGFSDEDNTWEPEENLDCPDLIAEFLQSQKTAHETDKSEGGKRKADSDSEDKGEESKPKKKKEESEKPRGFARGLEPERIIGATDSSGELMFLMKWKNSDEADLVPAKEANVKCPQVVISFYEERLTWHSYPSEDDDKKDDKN
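AlphaScreen: HP1-beta (50 nM) preformed 30 min with biotin-H3(1-18)K9me3 peptide (50 nM) in PBS pH 7.4, 0.01% Tween-20. Compound added for 30 min at RT, then streptavidin donor/nickel chelate acceptor beads (10 ug/mL) for 30 min.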
G9a inh: blocks human histone lysine methyltransferase G9a; G9a H3K9 monomethylation, AlphaScreen, 2 h; Q96KQ7; AID 504332; Potency, µM (series often up to 102 µM), for the others: top-dose activity, negative = inhibition, hits mostly inhibitors; 8.8% of 350,000 active; note: % is set by controls: 0 for no effect and ±100 for the full control effect; nearly all actives have a fitted effect of over 75% in size
Target sequence (Q96KQ7 913-1193 limits assumed): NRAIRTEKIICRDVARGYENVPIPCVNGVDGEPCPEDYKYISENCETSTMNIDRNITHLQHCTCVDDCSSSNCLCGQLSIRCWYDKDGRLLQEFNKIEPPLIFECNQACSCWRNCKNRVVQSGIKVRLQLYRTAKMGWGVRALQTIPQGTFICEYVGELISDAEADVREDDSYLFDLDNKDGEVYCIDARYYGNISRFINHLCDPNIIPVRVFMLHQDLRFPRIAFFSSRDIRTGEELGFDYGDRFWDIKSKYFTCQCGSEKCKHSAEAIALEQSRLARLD
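Methyltransferase reactions run at room temperature for 2 h (20 nM enzyme, 500 nM biotin-H3K9 peptide, 20 uM SAM) after a 15 min compound preincubation; product detected by AlphaScreen beads and anti-H3K9me1 antibody.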
BAZ2B inh: blocks human BAZ2B; Q9UIF8; AlphaScreen BAZ2B-H3K14Ac peptide displacement; Potency, µM (highest dose often 114 µM), for inactives: top-dose activity change, negative = inhibition, usual class: inhibitors; 4.4% of 360,000 active; note: % is set by controls: 0 for no effect and ±100 for the full control effect; nearly all actives have a fitted effect of over 60% in size
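Complex of BAZ2B and biotin-H3K14Ac (50 nM apiece) forms over 30 min at RT, then faces library compounds up to 110 uM for another 30 min; AlphaScreen beads added, 20 min dark incubation, luminescence read.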
L3MBTL1 inh: inhibitors of human L3MBTL1; AlphaScreen L3MBTL1–H3K9me1 peptide binding; Potency, µM (titrated, usually from 57.1 µM), for inactives: at the highest dose activity, negative = inhibition, actives largely listed as inhibitors; 0.66% of 230,000 active; AID 485360; note: % is set by controls: 0 for no effect and ±100 for the full control effect; nearly all actives have a fitted effect of over 60% in size
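First, the protein-peptide complex forms for 30 min at room temperature (L3MBTL1 50 nM, biotinylated H3K9me1 peptide 75 nM). Next, compounds are pin-transferred and incubated 30 min. Finally, AlphaScreen beads are added and read after 30 min.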
Sfp PPTase inh: inhibitors of Bacillus subtilis Sfp phosphopantetheinyl transferase. Potency, µM, inactives show largest response in the series, negative = inhibition, actives largely listed as inhibitors. Q9F4F7. 3.5% of 310,000 active. Biochemical Sfp PPTase activity, qHTS;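 note: the enzyme is Sfp with the accession as filed and its product quenches rhodamine fluorescence; 0% = enzyme reaction without inhibitor and -100% = no enzyme wells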
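After 15 min at room temperature with compound, 15 nM Sfp received 5 uM rhodamine-CoA plus 12.5 uM BHQ-2-ybbR (50 mM Hepes pH 7.6, 10 mM MgCl2). Rate came from the fluorescence difference over 30 min, ex 525/em 598 nm.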
* marks the source's active call; other numbers are inactive results; ? = inconclusive; . = no result given; [ ] = dose if it differs, or a comment. Only some compounds are listed: those with a hit (about 12% of all), similar ones and a draw of the others. Calls come from the whole dose curve; as a rule, active = well fitted curve in the direction sought with a large enough effect; inconclusive = small, poorly fitted or top-dose-only effect, or another doubt; inactive = no such curve, though single readings can be large; an effect the other way counts as inactive or inconclusive. Potency is the fitted concentration of half-maximal effect.

SMILES	JMJD2A Tudor inh	HP1b binding inh	G9a inh	BAZ2B inh	L3MBTL1 inh	Sfp PPTase inh
CCC(=O)c1ccc(OCCN2CCOCC2)cc1	2.7%	20.3%	9.3%[12.7 µM]	-2.1%	7.7%	9.9%
Cc1csc(Nc2ccc(Cl)cc2)n1	-16.1%	3.8%	44.7µM*	?	-15.7%	11.7%
COC(=O)N1[C@H](C)C=C[C@]1(Cc1ccccc1)C(=O)NCc1ccc(C)o1	.	.	.	.	.	44.7µM*
CCCCN(C(=O)c1ccc(NC2CC2)c([N+](=O)[O-])c1)c1c(N)n(CCCC)c(=O)[nH]c1=O	-33.8%	-7.0%	-40.0%	-3.4%	-5.9%	.
C=CCN1C(=O)C(O)(CC(=O)c2ccc(-n3cccc3)cc2)c2ccccc21 (stereo not given)	?	?	?	50.1µM*	?	-15.6%
O=C(CSc1ncn(-c2ccccc2)n1)Nc1ccc2c(c1)OCCO2	-19.2%	16.5%	?	-3.3%	1.3%	-2.1%
O=C(CCCc1nc2ccccc2s1)NCc1ccccc1	-8.1%	28.5%	16.2%[59 µM]	-5.7%	1.6%	8.6%
O=c1oc(-c2cccnc2)nc2ccccc12	-6.6%	31.8%	?	0.1%	-2.7%	3.5%
COc1cc(NC(=O)CSc2nnc3c4ccccc4n(C)c3n2)cc(OC)c1OC	-16.3%	-1.2%	.	.	.	.
O=[N+]([O-])c1ccc(/C=C/C2=NN(c3ccccc3)C(c3ccco3)C2)o1 (stereo not given)	3.16µM*	?	31.6µM*	31.6µM*	?	-6.5%
Cc1cccc2sc(NC(=O)c3ccc(OCC4CCCO4)cc3)nc12 (stereo not given)	-3.6%	14.1%	-7.7%[59 µM]	-2.8%	69.3%	-23.3%
COc1ccc(C2CC(=O)c3cc(-c4nc(-c5ccc(Cl)cc5)cs4)c(=O)[nH]c3C2)cc1OC (stereo not given)	3.4%	35.7%	-37.9%[59 µM]	?	.	.
COc1ccc2c(c1OC)C(=O)OC2CC(=O)c1ccc(O)c(O)c1 (stereo not given)	5.01µM*	2.4%	39.8µM*	?	.	-15.5%
COc1cc(/C=C/C(=O)c2cccc([N+](=O)[O-])c2)cc(OC)c1OC	?	-10.6%	?	?	-2.6%	-15.4%
COC(=O)Cn1ncc(N2C3CC(CC(C)(C)C3)C2C)c(Cl)c1=O (stereo not given)	-20.5%	1.5%	6.1%[59 µM]	10.0%	-1.0%	-1.3%
CC1=CC(C)(C)Nc2ccc(OC(=O)CN3C(=O)c4ccccc4C3=O)cc21	?	?	35.5µM*	17.8µM*	-24.8%	4.1%
COc1cccc(OC)c1C(=O)NC(=S)Nc1ccc2c(c1)OCCO2	?	-0.9%	56.2µM*	-26.3%	-4.2%	5.7%
Cc1ccc2c(c1)C(=O)C(=O)N2CC1COc2ccccc2O1 (stereo not given)	?	?	50.1µM*	?	.	-0.6%
COc1ccc(NC2CCCN(C(=O)c3ccccc3C(F)(F)F)C2)cc1 (stereo not given)	-21.4%	-16.5%	39.8µM*	?	.	10.0%
COc1ccc(-c2nc3c(c4c2C[C@H](c2ccccc2)OC4)CN(S(=O)(=O)c2ccc(C)cc2)CC3)c(C)c1	.	.	.	.	.	-3.4%
C=C(CC[C@@H](C)[C@H]1CCC2[C@]1(C)CC[C@]13C[C@@]14CCC(OC(=O)/C=C/c1ccc(O)c(OC)c1)C(C)(C)[C@@H]4CC[C@@]23C)C(C)C (stereo not given in full)	.	.	-41.7%[12.7 µM]	.	.	64.4%
CS(=O)(=O)N1CCN(Cc2ccc(C(F)(F)F)cc2)CC1	1.58µM*	?	3.16µM*	?	.	56.2µM*
COc1ccc(NC(=O)CSc2nc(-c3cccc(C)c3)[nH]c2-c2ccccc2)cc1OC	?	-13.6%	?	22.4µM*	.	.
COc1cccc(C2C(C#N)=C(N)Oc3cc(C)n(Cc4ccco4)c(=O)c32)c1 (stereo not given)	10.3%	32.8%	50.1µM*	10.9%	-7.7%	7.94µM*
COc1ccc(C(=O)N2CCC[C@@]3(CCN(c4ccccc4)C3)C2)cc1	.	.	-8.7%[12.7 µM]	.	.	-11.6%
Cc1nc2ccccn2c1C(=O)N/N=C/c1cc(C)n(-c2ccc(Br)cc2)c1C	?	-39.7%	-23.4%[59 µM]	44.7µM*	-7.6%	-10.5%
COc1ccccc1CC(=N)N1C[C@@H]2C(=O)CCC(c3ccccc3)(c3ccccc3)[C@@H]2C1	.	.	.	.	.	-11.2%
N#Cc1ccc(CS(=O)(=O)c2nnnn2C2CCCCC2)cc1	.	.	.	.	.	16.2%
CCCCCCCCCC(=O)OCC(CO)OC(=O)CCCCCCCCC (stereo not given)	.	.	7.6%[59 µM]	.	.	-4.8%
